Inconclusive results are not listed. Unmarked numbers belong to inactive results. Active and inactive are the calls of the source. Calls come from the whole dose curve; as a rule, active = well fitted inhibition curve with a large enough effect; inconclusive = small, poorly fitted or top-dose-only effect; inactive = flat fitted curve, though single readings scatter.

For eleven compounds, max response and outcome results are on record in PubChem BioAssay (NCATS).
% is set by controls: 0 for no effect and ±100 for the full control effect.

For the test, the system named is KB-3-1. Kind of test: Cytotoxic Profiling of Annotated Libraries Using Quantitative High-Throughput Screening (AID 1296008). Note: nearly all actives have a fitted effect of over 60% in size. Conditions: Five cell lines viability, CellTiter-Glo ATP luminescence, 48-72 h; max response: stronger effect = lower value. In a few lines: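 Cells exposed to compounds for 48 or 72 hr at 37 degrees Celsius. Viability read as ATP-coupled luminescence with CellTiter-Glo after 10 min at room temperature.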
Background: ATP-based viability assays read luminescence as a measure of living cells.
For the compound `CCC(C)C(=O)O[C@H]1[C@@H](OC(=O)c2ccoc2)C[C@](C)(O)[C@]23OC(C)(C)[C@H](C[C@H](OC(=O)c4ccoc4)[C@]12COC(C)=O)[C@H]3OC(C)=O` (stereo partly specified), the max response was 3.34%.

Regarding `COC1CC(=O)C23C(=O)NC(CC(C)C)C2C(C)C(C)=CC3/C=C(\C)CCCC1O` (stereo unspecified), the max response is 1.14%.

In the case of `COc1c2c(nc3occc13)C(CC=C(C)C)(OC)C(O)CC2` (stereo unspecified), the max response was -4.13%.

On to `O=c1[nH]cnc2c([C@@H]3N[C@H](CO)[C@@H](O)[C@H]3O)c[nH]c12`, for which the max response was 7.13%.

For `O=C(COc1ccc(C(=O)c2ccccc2)cc1)NC1CCN(Cc2ccccc2)CC1`, the max response was -23%.

Turning to `CC1OC(OC2C(O)COC(O[C@@H]3[C@@H](O)[C@@H](O)[C@H](OC4C(OC(=O)[C@]56CCC(C)(C)CC5C5=CCC7[C@@]8(C)C[C@H](O)[C@H](OC9OC(CO)C(O)C(O)C9O)[C@@](C)(CO)C8[C@H](O)C[C@@]7(C)[C@]5(C)CC6)OCC(O)C4O)O[C@H]3C)C2O)C(O)C(O)C1O` (stereo partly specified), the max response was 8.32%.

Regarding `COc1cc(N(C)CCN(C)C)c(N)cc1Nc1nccc(-c2cn(C)c3ccccc23)n1`, the max response was -6.79%.

For the compound `C[C@@]12C(=O)N(c3ccc(C(=O)Nc4cccc5cccnc45)cc3)C(=O)[C@@H]1[C@@H]1C=C[C@H]2C1`, the max response was -11.1%.

For the compound `Cc1ccc(N2CCN(CCC3NC(=O)c4ccccc43)CC2)cc1C` (stereo unspecified), the max response was -2.29%.

For the compound `C=C1C(=O)OC[C@@H]1C/C=C(\C)CC1CC(C)C(=O)O1` (stereo partly specified), the compound was classed as inactive.

In the case of `N#Cc1ccc(COC[C@H]2O[C@@H](n3c(NCc4ccc(Cl)c(Cl)c4)nc4c(N)ncnc43)[C@H](O)[C@@H]2O)cc1`, the max response is 2.86%.
